Sfp PPTase inh: qHTS Assay for Inhibitors of Bacillus subtilis Sfp phosphopantetheinyl transferase (PPTase). 4'-phosphopantetheinyl transferase ffp (Bacillus subtilis), Q9F4F7. Biochemical Sfp PPTase activity, qHTS. AID 1490, 2009. Potency, µM, for the others: largest response in the series, negative = inhibition, hits mostly inhibitors. 310,000 tested, 3.5% active;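 also: the enzyme is Sfp with the accession as filed and its product quenches rhodamine fluorescence; potency is read from the fitted curve at half-maximal effect; 0% = enzyme reaction without inhibitor and -100% = no enzyme wells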
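Fluorescence-quenching assay: 15 nM Sfp-PPTase preincubated 15 min at room temperature with compound, then 5 uM rhodamine-CoA and 12.5 uM BHQ-2-labelled YbbR peptide added. Fluorescence (ex 525/em 598 nm) read at start and after 30 min; difference gives rate.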
ELG1 repair inh: qHTS screen for small molecules that inhibit ELG1-dependent DNA repair in human embryonic kidney (HEK293T) cells expressing luciferase-tagged ELG1. HEK293T ELG1-luciferase reporter, luminescence, 16 h; DNA damage induced by 5-fluorouridine. 330,000 tested, 2.3% active. AID 504467, 2011. Potency, µM (series often up to 46.1 µM), inactives show at the top dose activity change, negative = inhibition, actives largely listed as inhibitors; also: potency is read from the fitted curve at half-maximal effect; nearly all actives have a fitted effect of over 55% in size
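Overnight (16 hr) co-exposure of 2,000 cells/well to 5-fluorouridine and compound at 37 °C preceded detection. Luciferase was quantified via ONE-Glo luminescence; loss of signal denotes inhibition.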
FBPA coupling cs: qHTS Assay for Inhibitors of Fructose-1,6-bisphosphate Aldolase from Giardia Lamblia: Coupling assay counterscreen | coupling enzyme system counterscreen, AmpLite Red fluorescence | activity change, negative = inhibition, % at 58.2 µM, hits read low | 290,000 tested, 0.67% active | AID 2472, 2010; in the data active = activity change below about -30%
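Fluorescence at 525 nm excitation and 598 nm emission measured inhibition of the coupled detection system without aldolase. Compounds (at 57.5 uM final) were preincubated 10 min at room temperature with coupling enzyme reagent before a 20 min substrate/AmpLite Red step.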
Giardia killer: Small Molecules that selectively kill Giardia lamblia: qHTS; Giardia lamblia trophozoite viability; activity change, % at 7.66 µM, hits read low; 340,000 tested, 0.15% active; AID 540267, 2011; in the data active = activity change below about -80%; inconclusive = between about -30% and that limit;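 also: parasites exposed to compound for two days anaerobically before the ATP read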
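Luminescence from cellular ATP indicates surviving trophozoites (100 cells/well) following 48 hrs anaerobic compound treatment at 37 deg C; signal develops 15-30 min at room temperature.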
Starred values were filed as active, the others as inactive; u = inconclusive; x = no result shown. Compounds with a hit are over-represented: about 5.5% of the library has one in this group of screens. Unless noted, calls follow the shape of the dose curve; as a rule, active = well fitted curve in the direction sought with a large enough effect; inconclusive = small, poorly fitted or top-dose-only effect, or another doubt; inactive = no such curve, though single readings can be large; an effect the other way counts as inactive or inconclusive. Unless noted, % is scaled to controls: 0 for no effect and ±100 for the full control effect.

SMILES	Sfp PPTase inh	ELG1 repair inh	FBPA coupling cs	Giardia killer
CC(C)NC(=O)N1CC2(CCN(S(=O)(=O)c3ccccc3)CC2)C1	4%	x	4	x
Cc1ccc(S(=O)(=O)Nc2nsc(N)n2)cc1	35µM*	1%	0	12
CCOc1ccccc1N1CCN(C(=O)CCCN2C(=O)c3cccc4cccc(c34)C2=O)CC1	-4%	23µM*	-1	-27
CN(C)S(=O)(=O)c1cccc(NC(=O)c2cccc(S(=O)(=O)N3CCc4ccccc43)c2)c1	x	16µM*	x	2
CC(=O)c1ccc(OCC(O)CN(C)Cc2cccs2)cc1 (configuration not stated)	56µM*	-4%	-2	-3
Cc1ccc(C)c(S(=O)(=O)N2CCN(C(=O)c3ccc(-n4cncn4)c([N+](=O)[O-])c3)CC2)c1	x	-3%	x	9
COC(=O)CCCC1=CC2=C(c3ccccc3)C(=O)C(C)(OC(=O)C3CCCC3)C(=O)C2=CN1C1CCCC1 (configuration not stated)	-13%	-26%	-12	-20
Cc1nnc(N2CCCC(C(=O)NCc3ccc(OC(C)C)cc3)C2)c2nn(-c3ccccc3)c(C)c12 (configuration not stated)	89µM*	u	x	-6
CN(C)C1C(=O)C(C(N)=O)=C(O)[C@@]2(O)C(=O)C3=C(O)c4c(O)ccc(Cl)c4C(O)[C@H]3C[C@@H]12 (some centres not stated)	5%	x	-1	x
O=[N+]([O-])c1ccc(N2CCN(C(=S)c3cccc([N+](=O)[O-])c3)CC2)cc1	5.6µM*	3%	-10	-1
Clc1ccc(-c2csc(=Nc3cccnc3)n2CCCn2ccnc2)cc1Cl	-8%	8.2µM*	4	-2
Cc1oc(-c2cc(F)ccc2F)nc1CN1CCN(c2ncnc3ccccc23)CC1	40µM*	u	-2	5
COC(=O)c1ccccc1NC(=O)CSc1nnc(-c2cccnc2)o1	19%	u	1	-4
O=C(Nc1ccccc1)Nc1ccc(Cl)nc1Cl	x	x	x	6
COc1ccc(-c2cc(C(=O)Nc3ccc(Cl)cc3Cl)c3ccccc3n2)cc1OC	35µM*	u	3	-1
CN(Cc1ccccc1)C(=O)COC(=O)C1CCN(S(=O)(=O)c2ccc3c(c2)OCCO3)CC1	x	5%	x	-15
Cc1cccc(NC(=O)c2sc3nc(-c4ccccc4)cn3c2C)n1	u	18µM*	-1	20
Cc1ccc(C)c(NC(=S)N2CCC(NC(=O)C3CCCCC3)CC2)c1	15%	6%	0	7
NC(=O)c1ccccc1NC(=O)CCc1ccccc1	13%	u	-5	-8
COCC(=O)N1CCC2(CCCN(c3ncccn3)C2)CC1	11%	x	1	x
O=S(=O)(/C(=C/c1ccc(C(F)(F)F)cc1)c1nc2ccccc2[nH]1)c1ccccc1	-19%	16µM*	1	-18
COc1cc(C(C[N+](=O)[O-])c2c(-c3ccccc3)cc3ccccn23)cc(OC)c1OC (configuration not stated)	56µM*	u	-29	-5
COc1ccc(-c2cc(C(F)F)n3ncc(C(=O)Nc4cc(C)on4)c3n2)cc1	79µM*	u	1	2
NC(=O)c1c(NC(NC(=O)c2ccco2)(C(F)(F)F)C(F)(F)F)sc2c1CCCC2	22µM*	9%	-27	6
COC(=O)[C@]1(C)N[C@H](CN(C)S(=O)(=O)c2ccc(OC(F)(F)F)cc2)[C@@H]2C(=O)N(Cc3ccccc3)C(=O)[C@@H]21	x	0%	x	-24
SMILES	Sfp PPTase inh	ELG1 repair inh	FBPA coupling cs	Giardia killer
CC(C)NC(=O)Nc1cccc2c1O[C@H](CN(C)S(C)(=O)=O)[C@@H](C)CN([C@H](C)CO)C2=O	x	0%	x	-11
CCN1/C(=C/c2ccc3cc(C)ccc3[n+]2CC)Sc2cc(C)ccc21	u	2.1µM*	5	9
CC(=O)N1CCN(c2ccccc2NC(=O)c2cc3ccccc3o2)CC1	7%	15µM*	x	-5
O=C(CC(Nc1ccccc1Cl)C(=O)OCC(=O)c1cccs1)c1ccccc1 (configuration not stated)	45µM*	u	2	10
OCC[n+]1ccc(/C=C/c2c[nH]c3ccccc23)cc1	-11%	-13%	-48*	-8
CCN1C[C@@H]2[C@@H]3C(=O)N(C)C(=O)[C@@H]3[C@](CC)(C1=O)N2C(=O)c1ccc(Cl)cc1	x	x	x	11
COc1ccc(O)c(N)c1	56µM*	-17%	-29	x
Cc1cccc(N2CCN(C(=O)CCNS(=O)(=O)c3ccc4c(c3)CCC(=O)N4)CC2)c1C	3%	11µM*	0	0
Cc1c(Cl)cccc1NC(=O)COC(=O)c1c2c(nc3ccccc13)CCN(Cc1ccccc1)C2	6%	13µM*	8	-2
CCNC(=S)N(Cc1cc2cc(C)ccc2[nH]c1=O)C1CCCC1	56µM*	u	-5	-4
CCc1nnc(NC(=O)C2CCCCC2)s1	32µM*	u	-1	7
O=C(NC(=S)Nc1ccccc1)c1ccc(Br)o1	3%	u	-1	0
O=C(O)/C(=C\c1ccco1)NC(=O)c1ccco1	12%	-4%	4	-2
COc1ccc(-c2cc(-c3ccccc3)no2)cc1	x	u	x	-11
S=c1[nH]nc(Cn2cnc3ccccc32)n1-c1ccccc1Cl	89µM*	13%	-8	5
CCN(C(=S)Nc1cccnc1)c1cccc2ccccc12	22µM*	-19%	-27	-20
COC(=O)c1ccc(Nc2nc(-c3ccncc3)nc3ccccc23)cc1	-14%	-1%	2	-20
COc1ccc(N(C(=O)c2ccco2)C(C(=O)NC2CCCC2)c2cccs2)cc1OC (configuration not stated)	40µM*	3%	-8	13
COc1cc(C(c2c(C)[nH][nH]c2=O)c2c(C)[nH][nH]c2=O)ccc1OC(=O)c1cccc([N+](=O)[O-])c1	-4%	8%	-16	-4
C/C(=C\C(=S)Nc1ccccc1)Nc1cccc2ccccc12	u	6%	-49*	-4
O=C(O)Cc1sc(Nc2ccc(F)cc2)nc1-c1cccs1	22µM*	u	1	-13
COc1cccc(-c2nn(-c3ccccc3)cc2CN(C)Cc2ccon2)c1	2%	u	0	8
Cc1ccc2cc(C#N)c(N3CCCC3)nc2c1C	20µM*	17%	-2	-4
COc1cc(CN2CCN(c3ccccc3F)CC2)c([N+](=O)[O-])cc1OC	-58%	-11%	-15	26
Clc1cccc(-c2cc3nc4c(c(N5CCNCC5)n3n2)CCCC4)c1	25%	u	0	x
Cc1cc2nc3c(=O)[nH]c(=S)[nH]c3nc2cc1NC(=O)C(F)(F)F	79µM*	u	-1	14

High-throughput results from PubChem.
